Most compounds without a hit are left out; they make up all but 9.3% or so of the library.
ELG1 genotoxic: qHTS screen for small molecules that induce genotoxicity in human embryonic kidney (HEK293T) cells expressing luciferase-tagged ELG1. HEK293T ELG1-luciferase reporter, luminescence, 16 h. Potency, µM (titrated, usually from 46 µM), for the others: at the highest dose activity change, positive = activation, actives largely listed as activators. 330,000 tested, 1.3% active. AID 504466, 2011; further: % of control where 0% means no effect; nearly all actives have a fitted effect of over 60% in size
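ELG1-luciferase HEK293T cells, 2,000/well; compound pinned in; 16 hr, 37 °C, 5% CO2; ONE-Glo, 30 min RT; luminescence on CCD imager.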
NPC1 prom act: qHTS Assay for NPC1 Promoter Activators; Huh7 NPC1 promoter luciferase reporter, 24 h; Potency, µM (doses to about 9.22 µM), for inactives: at the top dose activation, actives largely listed as activators; 320,000 tested, 2.4% active; AID 485313, 2010; further: % of control where 0% means no effect; nearly all actives have a fitted effect of over 60% in size
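Luminescence from an NPC1 promoter-driven luciferase reporter in stably transfected Huh7 cells was measured after 24 h compound treatment at 37 °C, followed by 10 min ambient incubation with luciferase detection reagent.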
FLuc counter: qHTS profiling assay for firefly luciferase inhibitor/activator using purifed enzyme and Km concentrations of substrates (counterscreen for miR-21 project). Luciferin 4-monooxygenase (Photinus pyralis), P08659. purified FLuc, Km substrates, luminescence inhibition. Potency, µM (titrated, usually from 57.5 µM), without a hit: top-dose activity change, negative = inhibition, usual class: inhibitors. 360,000 tested, 6.9% active. AID 588342, 2011;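 further: plate controls were vehicle for no effect and reference inhibitor for full effect; nearly all actives have a fitted effect of over 55% in size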
Target sequence (P08659 whole entry, looked up): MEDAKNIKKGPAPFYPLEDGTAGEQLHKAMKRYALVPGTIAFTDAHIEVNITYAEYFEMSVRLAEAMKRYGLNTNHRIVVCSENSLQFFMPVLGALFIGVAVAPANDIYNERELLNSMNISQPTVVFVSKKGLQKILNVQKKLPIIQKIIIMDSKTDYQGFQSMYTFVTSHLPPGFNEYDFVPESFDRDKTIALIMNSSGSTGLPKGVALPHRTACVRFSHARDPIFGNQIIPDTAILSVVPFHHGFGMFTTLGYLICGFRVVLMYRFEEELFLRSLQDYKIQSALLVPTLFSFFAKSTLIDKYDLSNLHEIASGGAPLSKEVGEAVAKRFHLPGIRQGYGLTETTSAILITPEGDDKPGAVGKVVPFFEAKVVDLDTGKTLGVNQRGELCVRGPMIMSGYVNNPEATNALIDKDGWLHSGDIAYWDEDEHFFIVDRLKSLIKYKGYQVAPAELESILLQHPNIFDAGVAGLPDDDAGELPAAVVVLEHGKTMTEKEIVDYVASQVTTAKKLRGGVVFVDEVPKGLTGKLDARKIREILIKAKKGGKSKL
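Purified P. pyralis luciferase, 10 nM final, with Km-level 10 uM D-luciferin and 10 uM ATP in 50 mM Tris acetate pH 7.5, 10 mM Mg acetate, 0.01% Tween-20, 0.05% BSA; 6-point qHTS titration about 60 µM downward; luminescence read.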
Rab9 promoter act: qHTS Assay for Rab9 Promoter Activators; Huh7 Rab9 promoter-luciferase reporter, luminescence, 24 h; Potency, µM (titrated, usually from 9.22 µM), for inactives: at the top dose activation, negative = inhibition, actives largely listed as activators; 320,000 tested, 2.8% active; AID 485297, 2010; further: % of control where 0% means no effect; nearly all actives have a fitted effect of over 60% in size
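Luminescence read-out: Huh7 cells stably expressing Rab9-luciferase, treated 24 h with compound at 37 °C, then lysed with luciferase reagent for 10 min at ambient before reading.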
ELG1 DNA repair: qHTS screen for small molecules that inhibit ELG1-dependent DNA repair in human embryonic kidney (HEK293T) cells expressing luciferase-tagged ELG1. AID 504467, 2011. Potency, µM (series often up to 46.1 µM), for inactives: at the top dose activity change, negative = inhibition, most hits filed as inhibitors. 330,000 tested, 2.3% active. HEK293T ELG1-luciferase reporter, luminescence, 16 h; DNA damage induced by 5-fluorouridine; further: on the % scale 0 is the no-effect control and ±100 the full control effect; nearly all actives have a fitted effect of over 55% in size
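5-Fluorouridine DNA damage + compound/DMSO, 2,000 cells/well, 16 h, 37 °C/5% CO2. ONE-Glo, 30 min RT, luminescence. Readout = decrease in reporter signal.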
SMN2 splice enh: qHTS Assay for Enhancers of SMN2 Splice Variant Expression | HEK293 SMN2-luciferase splicing reporter, luminescence, 30-36 h | Potency, µM (titrated, usually from 46.1 µM), without a hit: at the top dose activity change, positive = activation, hits mostly activators | 210,000 tested, 2.8% active; further: % of control where 0% means no effect; nearly all actives have a fitted effect of over 55% in size
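qHTS luciferase splicing reporter: luminescence rises when SMN2 exon 7 is included in transfected HEK293 cells. Compound exposure lasted 30-36 h at 37C, with 4.5 mM final sodium butyrate as control, followed by a ONE-Glo read.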
* hit, by the source's call; ? = inconclusive; / = not tested or not shown; [ ] = remark or other dose. The call rests on the fitted dose curve; in most records, active means well fitted curve in the direction sought with a large enough effect; inconclusive means small, poorly fitted or top-dose-only effect, or another doubt; inactive means no such curve, though single readings can be large; an effect the other way counts as inactive or inconclusive. Potency means the concentration at half of the fitted maximal effect.

SMILES	ELG1 genotoxic	NPC1 prom act	FLuc counter	Rab9 promoter act	ELG1 DNA repair	SMN2 splice enh
c1ccn2cc(CSc3nnc4ccccn34)nc2c1	10µM*	3.5µM*	13µM*	1µM*	?	17%
Cc1oc(-c2ccc(C(=O)NCCC(C)C)cc2)nc1CS(=O)(=O)c1ccccc1	/	/	-3%	/	/	/
Cc1ccccc1OCC(=O)Nc1ccc(N2CCN(C)CC2)c(Cl)c1	?	?	12µM*	29%	?	/
CN(Cc1ccccc1)c1ncnc2ccc(Br)cc12	-15%	-1%	0%	0%	18µM*	?
Oc1c(/C=N/c2ccccn2)sc2ccccc12	?	22%	0.54µM*	?	?	/
O=C(N/N=C/C(Br)=C/c1ccccc1)c1cnccn1	?	19%	6µM*	3.5µM*	0%	/
C/C(=N\Nc1ccccn1)c1ccc(OC(F)F)cc1	?	10%	15µM*	26%	?	21%
CC(Oc1ccccc1F)c1nnc(SCC(=O)NCc2ccc3c(c2)OCO3)o1 (stereo unspecified)	0%	-1%	/	1%	-9%	/
COc1ccc(C(=O)Nc2nc3ccccc3[nH]2)cc1	?	0.11µM*	0.19µM*	?	?	/
O=C(CCN1C(=O)C2CCCCC2C1=O)Nc1nc2ccc(F)cc2s1 (stereo unspecified)	?	0.63µM*	0.85µM*	0.4µM*	?	/
Nc1ccc(Nc2nc3ccccc3[nH]2)cc1	0%	2%	-22%	3%	-14%	/
Cc1ccc(OCc2nnc(SCC(=O)Nc3cccc4ccccc34)n2-c2ccccc2)cc1	-5%	0%	3%	-2%	?	-19%
C=CCc1ccccc1OCCn1nnc2ccccc21	0%	0%	-8%	6%	-12%	/
CCCNC(=O)c1cc(-c2ccc3c(c2)OCO3)on1	?	0.63µM*	3.8µM*	0.56µM*	?	/
Cc1ccc(NC(=O)c2cc(-c3cccc(O)c3)on2)cc1C	?	-7%	9.5µM*	7%	?	2%
Oc1c(C=Nc2ccc(Cl)cn2)sc2ccccc12	5.8µM*	?	0.34µM*	?	?	/
CCn1nnc2cc(C(=O)Nc3ccc(Br)cc3F)ccc21	/	/	-4%	/	/	/
COc1ccc(/C=N/NC(=O)CN(C)C(=O)OCc2ccccc2)cc1OC	9%	1%	-2%	1%	-3%	/
CN(Cc1ccccc1)S(=O)(=O)c1cc(Br)cc2c1N(C(=O)C1CC1)CC2	/	/	3%	/	/	-9%
Cc1ccc(-c2cnc3ccccc3n2)cc1C	?	?	0.54µM*	23%	?	/
CCOc1ccc(-c2cc3c(=O)n(Cc4nc(-c5ccc(OC(C)C)cc5)oc4C)ccn3n2)cc1Cl	/	/	-6%	/	/	10%
Cc1ccc(S(=O)(=O)NCc2ccccn2)c(C)c1C	-2%	-1%	4%	0%	?	/
Cc1cccc(NC(=O)c2cc3ccccc3oc2=O)c1	2.1µM*	1.1µM*	0.6µM*	1.4µM*	?	/
COc1ccc(NC(=O)c2cc3ccc(O)cc3o/c2=N\O)cc1	?	?	0.27µM*	28%	?	/
O=C1NN(c2ccccc2)C(=O)/C1=C/c1cccs1	1%	-4%	19µM*	-10%	?	3%
SMILES	ELG1 genotoxic	NPC1 prom act	FLuc counter	Rab9 promoter act	ELG1 DNA repair	SMN2 splice enh
COc1cccc(NC(=O)C2COc3ccccc3O2)c1 (stereo unspecified)	?	?	27µM*	24%	?	/
O=C(O)CN1C(=O)/C(=C\c2cccc(OC(=O)c3ccco3)c2)SC1=S	0%	4%	24µM*	0%	-9%	/
CCCCc1nnc(NC(=O)c2ccc3c(=O)n4c(nc3c2)CCC4)s1	1%	-2%	-1%	2%	0%	/
Cc1ccc(-c2csc3ncnc(N4CCN(c5ccccc5O)CC4)c23)cc1	-15%	-8%	1%	1%	5.8µM*	/
N#Cc1cc2c(nc1SCc1nc3ccccc3[nH]1)CCC2	?	0.32µM*	1.3µM*	0.71µM*	?	8.9µM*
COc1ccc(Nc2oc(-c3ccccc3)nc2C#N)cc1	?	1.8µM*	?	1.6µM*	?	?
O=C(Nc1ncccc1O)c1cc2ccccc2o1	?	3.2µM*	3.4µM*	0.63µM*	?	/
CN(c1ccccc1)S(=O)(=O)c1cccc(NC(=O)CSc2n[nH]c(N)n2)c1	-11%	-1%	-13%	-4%	21µM*	/
CN(CC1CCCCO1)C(=O)c1cc(COc2ccc(F)cc2Cl)on1 (stereo unspecified)	-2%	?	?	2.8µM*	0%	/
COc1ccc(C2CC(=O)Nc3c2c(=O)nc2c(C)cccn32)cc1 (stereo unspecified)	/	/	-12%	/	/	-5%
CC1N/C(=C\C(=O)c2ccccc2)N(O)C1(C)C (stereo unspecified)	8.2µM*	2.2µM*	8.5µM*	1.4µM*	?	?
O=C(NCC(c1ccco1)N1CCOCC1)c1ccccc1 (stereo unspecified)	0%	-2%	4%	1%	12%	/
Cc1cccc(C(=O)Nc2ccc(C)c(OC(=O)c3cccc(C)c3)c2)c1	?	1%	-14%	12%	?	-11%
COc1ncccc1C(=O)N1CCC(n2nccc2NC(=O)CC(C)C)CC1	7%	3%	-2%	11%	?	/
CCn1ccc(C(=O)Nc2cccc(Cl)c2)n1	?	3.5µM*	11µM*	1.4µM*	?	13µM*
O=C(c1ccco1)N1CCN(Cc2nc3ccc([N+](=O)[O-])cc3c(=O)n2-c2ccccc2F)CC1	-6%	-2%	1%	-1%	23µM*	-2%
COc1cc2cnc(-c3ccccc3)c(-c3cccc(C(F)(F)F)c3)c2cc1OC	-11%	0%	1%	-2%	13µM*	/
COCCn1c(=O)[nH]c2cc(C(=O)NCCN3CCN(c4ccccc4)CC3)ccc2c1=O	2%	0%	2%	-3%	-25%	-9%
COc1ccc(C2c3[nH]c4ccccc4c3CCN2Cc2ccoc2)c(F)c1 (stereo unspecified)	-3%	5%	1%	-14%	13%	/
O=C(CCCC(=O)c1ccc(F)cc1)c1ccc(F)cc1	?	2.8µM*	3µM*	1µM*	?	/
CCOC(=O)c1ccc(N=Cc2c(O)c3ccccc3oc2=O)cc1	-2%	-9%	?	-2%[1.84 µM]	24%	/
Cc1cc(C)c(C#N)c(SCc2ccc(F)cc2)n1	-3%	-9%	-4%	?	12%	-4%
CCN(CC)c1ccc2c(C)c(Cl)c(=O)oc2c1	1%	0%	1%	0%	?	/

Screens deposited in PubChem by National Center for Advancing Translational Sciences (NCATS).
